In PMC10163288:
Not all results are given here. The true hit rate is not given.

B1: il2ra_site1_3nfp_sap_17_mot_HHH_b1_07644_af2_000000110_0001_40_57_H_._HEEHE_2706_0001_0000400054_0000001_0_0001_af2pred_0001_af2pred_1_swapped (protein)
chain: SSSSDALEFVEELAEKAFENNDKFQLRALYKLLREALEKTGNPEAEEVLEKVEELLRELQSSSSS
B2: il2ra_site2_2erj_sap_25_mot_ca9fcc9ace360711d783d1260e4fbff1_0001_1_af2_000000007_0001_15_32_H_._7f39e2d7389de0c2f60e905c27398b6a_0001_1_af2_0001_0000400011_000 … (protein)
chain: SSSSSYEERVEELLEEAEEAYREGDLHAVYRLAVEALHVASELGDQELIRLVAEFVEKISDSSSS
B3: il2ra_site1_2b5i_sap_16_mot_HHH_b1_01419_af2_000000080_0001_42_53_H_._HHH_b1_05266_af2_0001_0000100001_0000001_1_0001_af2pred_dldesign_0_af2pred (protein)
chain: SSSSSNQDEVYRLYKEALRLYKEGKREEAKKVLEEALKLAEKNKDEVAVKELKELLKRLESSSSS
B4: il2ra_site1_1z92_normal_mot_9b3351f2f66fbcc824ad33b4da01f8ef_0001_af2_000000012_0001_16_32_H_._HHH_b1_08171_0001_0000100006_0000001_0 (protein)
chain: SSSSSEEVLKKDLRFAVEARNPSSFRRLAELARRDLKEAGDEEALREFEEFVEELEQELGSSSSS
B5: il2ra_site1_1z92_normal_mot_HHH_b1_00893_000000159_0001_19_35_H_._43152d1d296b358565056a4a32fd9b81_0001_1_af2_0001_0000300029_0000001_0_af2pred_0001_af2pred_1_s … (protein)
chain: DDEELEEKLKEAAENRDVEKLEELLRELLELLGDPAVKFLLEFFERLLKRDEEDAVKNVLRFVSF
B6: il2ra_site1_2b5i_normal_mot_HHH_b1_06428_000000224_0001_1_17_H_._HHH_b1_02461_0001_0000700038_0000001_0_af2pred_dldesign_0_af2pred (protein)
chain: SSSSSSLAEARRLLLETEELLKAGKLEELAKLKKRIDALKAASDDPKVKKIADLINEALESSSSS
B7: il2ra_site2_2erj_normal_mot_c2bf78bdce995293a161f7082e24b401_0001_af2_000000082_0001_17_32_H_._HHH_b1_07868_0001_0000100001_0000001_0 (protein)
chain: SSSSSDEEEIRREVEELLEKVEEVPDLEEAYRLANEALRLASRLQDEELLRLILEVVQRHSSSSS
B8: il2ra_site2_3nfp_normal_mot_HHH_b1_05627_af2_000000038_0001_43_56_H_._HHH_b1_07199_af2_0001_0000600017_0000001_0 (protein)
chain: SSSSDKAEEYLRIALELLEEAIKAGDEESAKSILEVARLAAELHNDEEVEERLEELEELLSSSSS
B9: il2ra_site1_3nfp_normal_mot_HHH_b1_04049_af2_000000244_0001_42_55_H_._d1fb33ed66649044859e967e86ea168f_0001_af2_0001_0000200005_0000001_0 (protein)
chain: TKEKAIEDIIRALKQLPDPEVRELAEEAEELLENGDPEEALKVLKEAAKLLGDPVLEKLIEQYLT
B10: il2ra_site2_3nfp_sap_7_mot_HHH_b2_00746_000000285_0001_20_36_H_._HHH_b2_00413_af2_0001_0000200017_0000001_0_0001 (protein)
chain: SSSSDEVEELLREIRELLEEGDTYEAAQLLVRVSEIAAKLGDPELVKIVLELYKILKEKASSSSS
B11: il2ra_site2_3nfp_normal_mot_HHH_b1_05785_af2_000000002_0001_41_57_H_._HHH_b1_03527_af2_0001_0000800015_0000001_0 (protein)
chain: SSSSDEAEEYVKAALALLEEALEQGDEELFEKLARLIELAIEDLGNPELEERLEELKERGSSSSS
B12: il2ra_site2_2erj_sap_23_mot_ca9fcc9ace360711d783d1260e4fbff1_0001_1_af2_000000007_0001_15_32_H_._HHH_b2_04203_af2_0001_0000300022_0000001_0_0001 (protein)
chain: SSSDREEARVHFLAFRAMRLNNNGNPEEAQKVLEEAKEIAEENNNEELREWLEAMERTIKHSSSS
B13: il2ra_site2_3nfp_sap_18_mot_HHH_b1_07556_000000077_0001_42_55_H_._HHH_b2_07201_0001_0000400029_0000001_0_0001 (protein)
chain: SSSSDEEEEVKRSLEYLKAVAKLHNDEELQEVIEEAERILEEDNDPEKAAEALSEIALKLASSSS
B14: il2ra_site1_2b5i_sap_7_mot_HHH_b1_05947_000000126_0001_42_56_H_._HHH_b1_05810_af2_0001_0000100008_0000001_1_0001_af2pred_0001_af2pred (protein)
chain: SSSSSEEEQRAFELYHEASRAFSNGDKERARELLEEAIELAEEAGDPKIKRELEQFLEMLSSSSS
B15: il2ra_site1_3nfp_sap_21_mot_HHH_b2_04910_af2_000000236_0001_1_18_H_._4946fae19574d7b03d9e348227509a78_0001_0001_0000300023_0000001_0_0001_af2pred_0001_af2pred (protein)
chain: SSSDEREVHKLLKEALEAALKGNPEEARELLEEAERLAKELNNPRAEHTVEKALKSFERARSSSS
B16: il2ra_site2_2erj_normal_mot_76e6e8f7232a9e65eeaab5ff8ecb4c96_0001_000000242_0001_17_31_H_._HHH_eva_0320_af2_0001_0000500007_0000001_1 (protein)
chain: SSTEEEEVRRVVEEAEELIKRGDLEEAEEVLSEAFTLVYELGDEELVILILELAHELVRLLAKSS
B17: il2ra_site2_2erj_normal_mot_af86707857d369f3e1d85dcabc5f9321_0001_000000201_0001_14_29_H_._HHH_b1_07617_0001_0001000035_0000001_1_af2pred_0001_af2pred (protein)
chain: SSSSDEEEQIERLLREARELLEEGDPERAREVVWEAAQLAAESDNEELLKEILELLREIHGSSSS
B18: il2ra_site1_2b5i_normal_mot_HHH_b1_00432_000000039_0001_1_18_H_._HHH_b1_02735_0001_0000300013_0000001_0_af2pred_dldesign_0_af2pred (protein)
chain: SSSSSSDEEIEAAEDLALQALKEKDKEKRKELLEEALRLAQKGKDAKLVAQIQELLERLKSSSSS

What follows are binders tested against il2ra, P01589 (assay: yeast display titration).
il2ra, P01589, sequence (P01589 whole entry): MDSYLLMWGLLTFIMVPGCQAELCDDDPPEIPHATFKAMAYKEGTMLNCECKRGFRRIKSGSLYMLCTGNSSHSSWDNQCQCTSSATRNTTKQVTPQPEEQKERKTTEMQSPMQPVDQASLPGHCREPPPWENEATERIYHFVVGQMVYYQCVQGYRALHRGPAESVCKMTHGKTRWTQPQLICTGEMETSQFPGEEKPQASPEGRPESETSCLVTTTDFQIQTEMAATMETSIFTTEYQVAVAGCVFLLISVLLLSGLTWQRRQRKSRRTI

Apparent Kd, inactive:
B1 no binding seen
B2 no binding seen
B3 no binding seen
B4 > 1500 nM
B5 > 2780 nM
B6 no binding seen
B7 no binding seen
B8 no binding seen
B9 no binding seen
B10 no binding seen
B11 no binding seen
B12 no binding seen
B13 no binding seen
B14 no binding seen
B15 no binding seen
B16 no binding seen
B17 no binding seen
B18 no binding seen
